Inconclusive results are not listed. Active and inactive are the calls of the source. Calls come from the whole dose curve; tested in HEK293 reporter line.
Assay: qHTS for Inhibitors of the Functional Ribonucleoprotein Complex (vRNP) of Lassa (LASV) Arenavirus: LASV Primary Screen - GLuc reporter signal (AID 1347082); note: nearly all actives have a fitted effect of over 60% in size
Conditions: LASV minigenome vRNP, Gaussia luciferase reporter; series mostly up to 57.5 µM; activity change, negative = inhibition: at the top concentration
% is set by controls: 0 for no effect and ±100 for the full control effect.

SMILES	activity change, negative = inhibition
COc1cc(CC(C)N)c(OC)cc1I (stereo not drawn)	-7.63% (inactive)
C[N+]1(C)CCC(OC(=O)C(c2ccccc2)c2ccccc2)CC1	0.065% (inactive)
C[N+]1(C)[C@@H]2CC(OC(=O)[C@H](CO)c3ccccc3)C[C@H]1[C@H]1O[C@@H]12 (stereo partly drawn)	-6.78% (inactive)
C[C@]12C=CC(=O)C=C1CC[C@@H]1[C@@H]2CC[C@]2(C)OC(=O)CC[C@@H]12	5.18% (inactive)
C=CCN1CC[C@]23c4c5ccc(O)c4O[C@H]2/C(=N/NC(=O)c2ccccc2)CC[C@@]3(O)[C@H]1C5	-6.15% (inactive)

Assay: qHTS for Inhibitors of the Functional Ribonucleoprotein Complex (vRNP) of Lassa (LASV) Arenavirus: Viability assay - alamar blue signal for LASV Primary Screen (AID 1347083); note: nearly all actives have a fitted effect of over 80% in size
Conditions: cell viability, alamar blue fluorescence (LASV minigenome counter-screen); series mostly up to 57.5 µM; activity change, negative = reduced viability: at the top concentration

SMILES	activity change, negative = reduced viability	Potency
O[C@H]1[C@H]2[C@H](O)CCCN2C[C@H]1O	6.74% (inactive)	–
CN[C@H]1C[C@@H](N)[C@H](O)[C@@H](O[C@@H]2O[C@H](CO)[C@H](O)[C@@H]3OC4(O[C@H]23)O[C@H](C(N)CO)[C@H](O)[C@H](O)[C@H]4O)[C@@H]1O (stereo partly drawn)	-0.664% (inactive)	–
COc1ccc2c(c1O)-c1cccc3c1[C@@H](C2)N(C)CC3	-19.9% (inactive)	–
C[C@@H]1O[C@H](C[N+](C)(C)C)CS1	1.68% (inactive)	–
C[CH2][Hg][S]c1ccccc1C(=O)O	-15.3% (inactive)	–
CCCN(CCC)CCc1c[nH]c2ccc(C(N)=O)cc12	-2.21% (inactive)	–
COC1=CC=C2[C@H]3Cc4ccc(OC)c5c4[C@@]2(CCN3C)[C@H]1O5	2.35% [at 115 µM] (inactive)	–
CN(N=O)c1ccc(O)c(O)c1	4.88% (inactive)	–
CC1OC1P(=O)(O)O (stereo not drawn)	2.36% (inactive)	–
C/C(O)=C(\C#N)C(=O)Nc1cc(Br)ccc1Br	-1.87% (inactive)	–
CC(C)CC(NP(=O)(O)O[C@@H]1O[C@@H](C)[C@H](O)[C@@H](O)[C@H]1O)C(=O)NC(Cc1c[nH]c2ccccc12)C(=O)O (stereo partly drawn)	–	inactive
COc1ccc2c(c1)c(CCN1CCOCC1)c(C)n2C(=O)c1cccc(Cl)c1Cl	-38.8% (inactive)	–
O=c1c2ccccc2[se]n1-c1ccccc1	-4.61% (inactive)	–
NC(=O)c1cc(N2CC2)c([N+](=O)[O-])cc1[N+](=O)[O-]	-16.6% (inactive)	–
O=P(O)(O)C(Cl)(Cl)P(=O)(O)O	7.3% (inactive)	–
C[Se]C[C@H](N)C(=O)O	17% (inactive)	–
CCN(CC)c1ncnc2c1ncn2[C@@H]1O[C@H](COP(=O)(O)OP(=O)(O)C(Br)(Br)P(=O)(O)O)[C@@H](O)[C@H]1O	7.32% (inactive)	–
Oc1ccc2c3c1O[C@H]1c4oc5ccccc5c4C[C@@]4(O)C(C2)N(CC2CC2)CCC314 (stereo partly drawn)	3.33% (inactive)	–
NC(N)=NOCC[C@H](N)C(=O)O	9.76% (inactive)	–

SMILES	activity change, negative = reduced viability	Potency
N[C@@H](CCl)C(=O)O	-13.8% (inactive)	–
C=CCN(C1=NCCN1)c1c(Cl)cccc1Cl	2.93% (inactive)	–
C[C@@H]1[C@@H]2Cc3ccc(O)cc3[C@@]1(C)CCN2CC1CC1	4.51% (inactive)	–
CN(N=O)c1cc(O)ccc1O	–	inactive
N#C/C(=C/c1ccc(O)c(O)c1)C(N)=S	-7.21% (inactive)	–
CCCSP(=O)(OCC)SCCC	-4.81% [at 115 µM] (inactive)	–
CC1=C2C[C@H]3[C@@H](CC=C4C[C@@H](O)CC[C@@]43C)[C@@H]2CC[C@]12O[C@@H]1C[C@H](C)CN[C@H]1[C@H]2C	11% (inactive)	–
O=C/C=C/c1ccccc1	-0.0763% (inactive)	–
CCN(CCCl)Cc1ccccc1Br	13.6% (inactive)	–
C=CCN1CCc2cccc3c2[C@H]1Cc1ccc(O)c(O)c1-3	-11.4% (inactive)	–
CN1[C@H]2CC[C@@H]1[C@@H](C(=O)O)[C@@H](OC(=O)c1ccccc1)C2	6.61% [at 115 µM] (inactive)	–
CN(C)[C@@H]1C(=O)C(C(N)=O)=C(O)[C@@]2(O)C(=O)C3=C(O)c4c(O)ccc(Cl)c4[C@@](C)(O)[C@H]3C[C@@H]12	-31.4% (inactive)	–
CC(C)[C@@]1(NC(=O)[C@@H]2C[C@@H]3c4cccc5[nH]cc(c45)C[C@H]3N(C)C2)O[C@@]2(O)[C@@H]3CCCN3C(=O)[C@H](Cc3ccccc3)N2C1=O	-18.4% (inactive)	–
COc1cc(CC(C)N)c(OC)cc1I (stereo not drawn)	3.56% (inactive)	–
C[N+]1(C)CCC(OC(=O)C(c2ccccc2)c2ccccc2)CC1	4.59% (inactive)	–
C[N+]1(C)[C@@H]2CC(OC(=O)[C@H](CO)c3ccccc3)C[C@H]1[C@H]1O[C@@H]12 (stereo partly drawn)	-2.41% (inactive)	–
C[C@]12C=CC(=O)C=C1CC[C@@H]1[C@@H]2CC[C@]2(C)OC(=O)CC[C@@H]12	5.45% (inactive)	–
C=CCN1CC[C@]23c4c5ccc(O)c4O[C@H]2/C(=N/NC(=O)c2ccccc2)CC[C@@]3(O)[C@H]1C5	9.94% (inactive)	–

Assay: qHTS for Inhibitors of the Functional Ribonucleoprotein Complex (vRNP) of Lymphocytic Choriomeningitis Arenaviruses (LCMV): Viability assay - alamar blue signal for LCMV Primary Screen (AID 1347085); note: nearly all actives have a fitted effect of over 80% in size
Conditions: alamar blue viability counter-screen, LCMV vRNP screen cells; series mostly up to 57.5 µM; activity change, negative = lower viability: at the top concentration

SMILES	activity change, negative = lower viability	Potency
O[C@H]1[C@H]2[C@H](O)CCCN2C[C@H]1O	8.05% (inactive)	–
CN[C@H]1C[C@@H](N)[C@H](O)[C@@H](O[C@@H]2O[C@H](CO)[C@H](O)[C@@H]3OC4(O[C@H]23)O[C@H](C(N)CO)[C@H](O)[C@H](O)[C@H]4O)[C@@H]1O (stereo partly drawn)	1.6% (inactive)	–
COc1ccc2c(c1O)-c1cccc3c1[C@@H](C2)N(C)CC3	-13.5% (inactive)	–
C[C@@H]1O[C@H](C[N+](C)(C)C)CS1	4.1% (inactive)	–
C[CH2][Hg][S]c1ccccc1C(=O)O	-8.31% (inactive)	–
CCCN(CCC)CCc1c[nH]c2ccc(C(N)=O)cc12	15.7% (inactive)	–
COC1=CC=C2[C@H]3Cc4ccc(OC)c5c4[C@@]2(CCN3C)[C@H]1O5	6.94% [at 115 µM] (inactive)	–
CN(N=O)c1ccc(O)c(O)c1	5.67% (inactive)	–
CC1OC1P(=O)(O)O (stereo not drawn)	-3.53% (inactive)	–
C/C(O)=C(\C#N)C(=O)Nc1cc(Br)ccc1Br	34.3% (inactive)	–
CC(C)CC(NP(=O)(O)O[C@@H]1O[C@@H](C)[C@H](O)[C@@H](O)[C@H]1O)C(=O)NC(Cc1c[nH]c2ccccc12)C(=O)O (stereo partly drawn)	–	inactive
O=c1c2ccccc2[se]n1-c1ccccc1	-7.56% (inactive)	–
O=P(O)(O)C(Cl)(Cl)P(=O)(O)O	8.65% (inactive)	–
C[Se]C[C@H](N)C(=O)O	13.3% (inactive)	–
CCN(CC)c1ncnc2c1ncn2[C@@H]1O[C@H](COP(=O)(O)OP(=O)(O)C(Br)(Br)P(=O)(O)O)[C@@H](O)[C@H]1O	-25.2% (inactive)	–
Oc1ccc2c3c1O[C@H]1c4oc5ccccc5c4C[C@@]4(O)C(C2)N(CC2CC2)CCC314 (stereo partly drawn)	-7.12% (inactive)	–
NC(N)=NOCC[C@H](N)C(=O)O	16.4% (inactive)	–
N[C@@H](CCl)C(=O)O	-4.81% (inactive)	–

SMILES	activity change, negative = lower viability	Potency
C=CCN(C1=NCCN1)c1c(Cl)cccc1Cl	1.08% (inactive)	–
C[C@@H]1[C@@H]2Cc3ccc(O)cc3[C@@]1(C)CCN2CC1CC1	-6.29% (inactive)	–
CN(N=O)c1cc(O)ccc1O	–	inactive
N#C/C(=C/c1ccc(O)c(O)c1)C(N)=S	-13% (inactive)	–
CCCSP(=O)(OCC)SCCC	-28.9% [at 115 µM] (inactive)	–
CC1=C2C[C@H]3[C@@H](CC=C4C[C@@H](O)CC[C@@]43C)[C@@H]2CC[C@]12O[C@@H]1C[C@H](C)CN[C@H]1[C@H]2C	12.3% (inactive)	–
O=C/C=C/c1ccccc1	4.25% (inactive)	–
CCN(CCCl)Cc1ccccc1Br	-0.702% (inactive)	–
C=CCN1CCc2cccc3c2[C@H]1Cc1ccc(O)c(O)c1-3	-2.53% (inactive)	–
CN1[C@H]2CC[C@@H]1[C@@H](C(=O)O)[C@@H](OC(=O)c1ccccc1)C2	8.69% [at 115 µM] (inactive)	–
CCCCCCC(C)(C)c1ccc([C@@H]2C[C@H](O)CC[C@H]2CCCO)c(O)c1	-35.3% (inactive)	–
CN(C)[C@@H]1C(=O)C(C(N)=O)=C(O)[C@@]2(O)C(=O)C3=C(O)c4c(O)ccc(Cl)c4[C@@](C)(O)[C@H]3C[C@@H]12	-14.6% (inactive)	–
CC(C)[C@@]1(NC(=O)[C@@H]2C[C@@H]3c4cccc5[nH]cc(c45)C[C@H]3N(C)C2)O[C@@]2(O)[C@@H]3CCCN3C(=O)[C@H](Cc3ccccc3)N2C1=O	-2.23% (inactive)	–
COc1cc(CC(C)N)c(OC)cc1I (stereo not drawn)	5.8% (inactive)	–
C[N+]1(C)CCC(OC(=O)C(c2ccccc2)c2ccccc2)CC1	29.9% (inactive)	–
C[N+]1(C)[C@@H]2CC(OC(=O)[C@H](CO)c3ccccc3)C[C@H]1[C@H]1O[C@@H]12 (stereo partly drawn)	4.43% (inactive)	–
C[C@]12C=CC(=O)C=C1CC[C@@H]1[C@@H]2CC[C@]2(C)OC(=O)CC[C@@H]12	1.56% (inactive)	–
C=CCN1CC[C@]23c4c5ccc(O)c4O[C@H]2/C(=N/NC(=O)c2ccccc2)CC[C@@]3(O)[C@H]1C5	10.5% (inactive)	–

Source: PubChem BioAssay (NCATS)
